Assay outcomes from PubChem.
This is a sample that favours compounds with a hit; in the whole collection about 7.7% have one here.
NOMO-1 viab – STK33 inhibitor candidate reducing NOMO-1 cell viability | inhibition, % (concentration not given with the values) | NOMO-1 AML viability, CellTiter-Glo luminescence, 72 h | 37,000 compounds, 7.5% hits; in the data active means inhibition above about 80%
PD-1 reverse act – reversal of PD-1 mediated T-cell inhibition; primary human CD4 T cells, PD-L1 beads, CellTiter-Glo 96 h; activation, % (no concentration beside the values); 29,000 tested, under 10 active; call rule not given here;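 further: 0% = median vehicle wells and 100% = positive control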
Hedgehog inh – Sonic Hedgehog pathway inhibition. Shh-LIGHT2 Gli-luciferase reporter, 30 h. inhibition, % (test concentration not listed). 22,000 compounds, 2.1% hits;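 active means mean inhibition across valid replicates above about 65%, limit read from the data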;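 further: pathway switched on by Shh-conditioned medium diluted 1 in 25 in low serum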
An asterisk follows results filed as active; ? = inconclusive; . = no result shown.

SMILES | NOMO-1 viab | PD-1 reverse act | Hedgehog inh
Cc1ccc2oc(-c3cccc(NC(=O)COc4ccc5ccccc5c4)c3)nc2c1 | -1 | -2 | .
C[C@@H]1CN([C@@H](C)CO)C(=O)c2cccc(NC(=O)Nc3ccc(C(F)(F)F)cc3)c2O[C@H]1CN(C)C(=O)Nc1ccc(C(F)(F)F)cc1 | 105* | . | -7
O=C(O)/C=C/CCCCCCCC(=O)O | 11 | 1 | -6
Cc1ccc(S(=O)(=O)Nc2ccc3c(c2)CC(=O)N([C@H](C)CO)C[C@@H](C)[C@@H](CN(C)Cc2ccc(Oc4ccccc4)cc2)O3)cc1 | 115* | -1 | 35
CCOc1cc(/C=C2/SC(=N)N(c3nccs3)C2=O)ccc1OCCN1CCOCC1 | 112* | -49 | 38
CC1(C)CC[C@]2(C(=O)O[C@@H]3O[C@H](CO[C@@H]4O[C@H](CO)[C@@H](O)[C@H](O)[C@H]4O)[C@@H](O)[C@H](O[C@@H]4O[C@H](CO)[C@@H](O)[C@H](O)[C@H]4O)[C@H]3O)CC[C@]3(C)C(=CCC4[C@@]5(C)CC[C@H](O)[C@@](C)(C(=O)O)C5CC[C@]43C)C2C1 (some centres not stated) | -7 | 3 | -14
CC(=O)c1cccc(-n2nnnc2SCC(=O)Nc2ccccc2F)c1 | 10 | -1 | .
COc1ccc(S(=O)(=O)Nc2ccc3c(c2)C(=O)N([C@H](C)CO)C[C@H](C)[C@H](CN(C)Cc2ccc(C(=O)Nc4ccccc4N)cc2)OCCCC[C@@H](C)O3)cc1 | 126* | -1 | .
COc1ccccc1NC(=O)CNC(=O)c1ccccc1Cl | -3 | . | .
O=C(CCc1ccc(O)cc1)c1c(O)cc(O[C@@H]2O[C@H](CO)[C@@H](O)[C@H](O)[C@H]2O)cc1O | 2 | 1 | 16
C[C@H]1CN([C@@H](C)CO)C(=O)Cc2cc(NC(=O)Nc3ccc4c(c3)OCO4)ccc2O[C@H]1CN(C)S(=O)(=O)c1ccc(Cl)cc1 | 127* | . | 38
O=C(Nc1ccccc1)C(F)(F)F | 14 | -1 | -13
O=C(O)c1ccc(Oc2ccccc2)cc1 | -10 | 2 | -22
CCC(=O)Nc1ccc(Cl)c(NC(=O)COc2cc(C)cc(C)c2)c1 | 1 | -1 | .
O=C(CSc1ncn(-c2ccccc2)n1)Nc1ccc(F)c(Cl)c1 | 30 | 1 | .
COc1ccc(NC(=O)CSc2nc(C)cc(C(F)(F)F)n2)c([N+](=O)[O-])c1 | 0 | -1 | .
Cn1c(SCC(=O)n2c3c(c4ccccc42)CCCC3)nnc1-c1ccco1 | 109* | -3 | .
CC(C)NC(=O)Nc1ccc2c(c1)CC(=O)N([C@H](C)CO)C[C@H](C)[C@H](CN(C)Cc1ccc(-c3ccccc3)cc1)O2 | 42 | -2 | -18
C[C@H](CO)N1C[C@H](C)[C@H](CN(C)Cc2ccc(C(F)(F)F)cc2)Oc2c(NC(=O)Nc3cccc4ccccc34)cccc2C1=O | 112* | -5 | -12
Cc1c(Cl)cccc1NC(=O)CSc1nnc(-c2ccc(NC(=O)c3ccccc3Br)cc2)n1C | 27 | 0 | .
CC(C)C1NC(=O)/C(=C/c2cnc[nH]2)NC1=O (configuration not stated) | . | . | -49
C[C@H](CO)N1C[C@H](C)[C@@H](CN(C)Cc2ccc(C(F)(F)F)cc2)Oc2c(NC(=O)c3ccc(-c4nccs4)cc3)cccc2C1=O | 115* | -6 | ?
C[C@H](CO)N1C[C@H](C)[C@H](CN(C)C(=O)Nc2ccc(C(F)(F)F)cc2)Oc2c(NC(=O)c3nc4ccccc4s3)cccc2C1=O | 104* | -8 | ?
C[C@H]1CN([C@@H](C)CO)C(=O)c2cccc(NC(=O)Nc3ccc4c(c3)OCO4)c2O[C@H]1CN(C)Cc1ccc2c(c1)OCO2 | 28 | 1 | -22
COc1ccc(CN(C)C[C@H]2Oc3ccc(NC(=O)Nc4ccc(C(F)(F)F)cc4)cc3CC(=O)N([C@@H](C)CO)C[C@H]2C)cc1 | 124* | . | .
SMILES | NOMO-1 viab | PD-1 reverse act | Hedgehog inh
C[C@@H]1O[C@@H](Oc2cc(O)c3c(=O)c(-c4ccc(O)cc4)coc3c2)[C@H](O)[C@H](O)[C@H]1O | 5 | 1 | 40
O=C(OC1(C#CCN2CCCCC2)CCCCC1)c1ccccc1 | 117* | -6 | 59
N#CC(C(=O)c1ccccc1Cl)=C1SCCCS1 | 114* | -1 | 23
CCN(CC(=O)Nc1cccc([N+](=O)[O-])c1)S(=O)(=O)c1ccc(C)cc1 | 3 | 0 | .
C[C@@H]1CN([C@H](C)CO)C(=O)c2cccc(N(C)C)c2O[C@@H]1CN(C)Cc1ccc(C(=O)Nc2ccccc2N)cc1 | 127* | 0 | .
N#Cc1c(C(F)(F)F)cc(-c2ccco2)nc1SCC(=O)Nc1cccc(C(F)(F)F)c1 | -4 | . | .
O=C(O)CCS(=O)(=O)c1cccc2cccnc12 | -25 | 2 | .
On1c(-c2ccccc2Cl)nc2c1CCc1nonc1-2 | -10 | 0 | -10
C[C@H]1CN([C@@H](C)CO)C(=O)c2cc(NC(=O)Cc3cn(C)c4ccccc34)ccc2O[C@H]1CN(C)Cc1ccncc1 | 73 | -1 | -1
CC1=C(C#N)C(c2cc(F)ccc2F)C(C(=O)OCc2ccccc2)=C(N)O1 (configuration not stated) | 74 | -1 | -45
S=C1C=C(N2CCCCC2)CC(c2ccc(Cl)cc2)S1 (configuration not stated) | 41 | -2 | .
Cc1nc(N=C(N)N)nc2ccccc12 | 89* | 0 | -5
C[C@@H]1CN([C@@H](C)CO)C(=O)c2cccc(NC(=O)Nc3ccc(C(F)(F)F)cc3)c2O[C@@H]1CN(C)Cc1ccc(-c2ccccc2)cc1 | 125* | . | .
C[C@@H]1CN([C@H](C)CO)C(=O)Cc2cc(NC(=O)c3ccncc3)ccc2O[C@H]1CN(C)Cc1ccc(C(=O)Nc2ccccc2N)cc1 | 29 | 0 | .
COc1ccc(NC(=O)Nc2ccc(OC)c(OC)c2)cc1OC | 32 | 0 | 1
Cc1c(NC(=O)CN(c2ccc(F)c(Cl)c2)S(C)(=O)=O)cccc1[N+](=O)[O-] | 13 | 0 | .
CCC(SC1=NCCS1)C(=O)Nc1ccc(NC(C)=O)cc1 (configuration not stated) | 22 | 0 | .
Cc1[nH]c2ccccc2c1C(c1c(C)[nH]c2ccccc12)C(C)C | 115* | -5 | 33
Cn1c(SCC(=O)c2ccc(Cl)cc2)nnc1-c1ccncc1 | -10 | 2 | .
C[C@H](CO)N1C[C@H](C)[C@H](CN(C)CC2CCCCC2)Oc2ccc(NC(=O)Nc3ccc(F)cc3)cc2C1=O | 13 | . | .
C[C@@H]1CN([C@H](C)CO)C(=O)Cc2cc(NS(=O)(=O)c3ccc(Cl)cc3)ccc2O[C@H]1CN(C)Cc1ccc(-c2ccccc2)cc1 | 66 | -1 | 0
C[C@H](CO)N1C[C@H](C)[C@H](CN(C)CC2CCCCC2)Oc2ccc(NC(=O)Nc3ccc(C(F)(F)F)cc3)cc2CC1=O | 128* | -5 | 29
Cc1ccc(NC(=O)CC2NC3CCCCC3NC2=O)cc1C (configuration not stated) | -10 | 2 | .
COc1ccc(NC(=O)c2ccco2)cc1NC(=O)CSc1ccc(Cl)cc1 | 15 | 0 | .
C[C@@H]1CN([C@@H](C)CO)C(=O)c2cccc(NC(=O)Nc3ccc(C(F)(F)F)cc3)c2O[C@H]1CN(C)Cc1ccc(Oc2ccccc2)cc1 | ? | . | -27
SMILES | NOMO-1 viab | PD-1 reverse act | Hedgehog inh
C[C@H]1CN([C@@H](C)CO)C(=O)c2cc(NC(=O)Nc3ccc(F)cc3)ccc2O[C@@H]1CN(C)Cc1ccc(Cl)c(Cl)c1 | 22 | 0 | -13
CCc1c(C)sc(NC(=O)COc2ccc(Cl)cc2)c1C(N)=O | -17 | 1 | .
CCOC(=O)c1ccccc1NC(=O)COc1ccccc1C | -12 | 1 | .
C=CCNc1sc(C)nc1C(N)=O | 7 | -1 | 15
COc1ccc(C2(CNC(=O)c3ccc(OC)c([N+](=O)[O-])c3)CCCC2)cc1OC | 14 | -3 | .
O=C(CCNc1ccc(Oc2ccccc2)cc1)c1ccco1 | 131* | -7 | .
COc1ccc(CN(C)C[C@@H]2OCCCC[C@@H](C)Oc3ccc(NS(=O)(=O)c4ccccc4)cc3C(=O)N([C@H](C)CO)C[C@@H]2C)cc1 | 26 | . | .
COC(=O)c1ccc(NC(=O)CC2Sc3ccc(C(F)(F)F)cc3NC2=O)cc1 (configuration not stated) | 66 | 1 | .
